Composite z-score and z-score data for five molecules are collected here from PubChem BioAssay.

The test system of assay [1] is Wnt5a (protein binding on small-molecule microarray). Briefly: small molecules binding Wnt5a protein – biophysical, small-molecule microarray, 635/667 nm fluorescence, primary screen (AID 1142).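 Further: fluorescence read at 667 nm with signal to noise per printed feature.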 To be noted: 635 nm fluorescence, higher = more signal.
A short description of assay [2]: ATP-based viability of Huh7 replicon cells – cell-based, CellTiter-Glo luminescence, basal, 48 h, cytotoxicity control for HCV replication inhibitor project, primary screen (AID 1143).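 Further: Huh7 hepatoma cells carrying a hepatitis C replication reporter with no stimulus; test concentration not given here.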 As to conditions: higher = more signal, called active from +8 up or from −8 down.
Assay [3] in a line: Pseudomonas biofilm growth suppression – PAO1 strain, BacTiter-Glo luminescence, LB-PBS, primary screen (AID 1144). As to conditions: P. aeruginosa PAO1 biofilm, 12 h, higher = more signal.
A short description of assay [4]: basal CRE-LacZ reporter activity in PC12 – cell-based, unstimulated, primary screen (AID 1145). To be noted: no forskolin, luminescence, 4.5 h, higher = more signal, called active from +8 up or from −8 down.
A short description of assay [5]: forskolin-driven CRE-LacZ activity in PC12 – cell-based, CRE-LacZ reporter, forskolin-stimulated, primary screen (AID 1146).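 Further: PC12 cells with 6xCRE LacZ reporter stimulated by forskolin 10 µM; beta-galactosidase reporter signal reflecting CREB driven transcription.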 As to conditions: luminescence, 4.5 h, higher = more signal, called active from +8 up or from −8 down.
Assay [6] has as its target Streptavidin (Streptomyces avidinii) (UniProt P22629). Briefly: compounds binding control protein streptavidin – biophysical, small-molecule microarray, 635/667 nm fluorescence, artefact control for SMM compound annotation, primary screen (AID 1147).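 Further: signal reflects streptavidin binding to arrayed compounds as a control protein.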 As to conditions: higher = more signal.
A short description of assay [7]: probe aInhba binding on compound microarray – biochemical, small-molecule microarray, 635/667 nm fluorescence, primary screen (AID 1148).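 Further: score merges 667nm spot fluorescence with signal-to-noise for antibody binding to printed compounds.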 To be noted: higher = more signal.
For assay [8], the target named is Torsin-1A (Homo sapiens) (UniProt O14656). Description: TOR1A wild-type binding on microarray – cell lysate, small-molecule microarray, lysate, 635/667 nm, primary screen (AID 1149). As to conditions: COS7 hTOR1A-WT lysate, 635 nm fluorescence, higher = more signal.
Chain of Torsin-1A (Homo sapiens) (O14656 whole entry, looked up): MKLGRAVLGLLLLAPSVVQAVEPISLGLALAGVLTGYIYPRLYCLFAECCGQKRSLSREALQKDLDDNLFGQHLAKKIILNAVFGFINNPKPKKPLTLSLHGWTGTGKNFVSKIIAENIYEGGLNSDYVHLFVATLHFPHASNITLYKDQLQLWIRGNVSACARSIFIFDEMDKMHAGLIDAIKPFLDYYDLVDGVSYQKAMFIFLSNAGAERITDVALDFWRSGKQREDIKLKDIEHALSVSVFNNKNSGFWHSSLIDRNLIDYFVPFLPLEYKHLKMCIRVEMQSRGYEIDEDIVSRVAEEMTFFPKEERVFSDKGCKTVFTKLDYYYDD
Assay [9] has the same target. Description: torsin A mutant lysate binding on microarrays – cell lysate, small-molecule microarray, COS7 lysate, 635/667 nm fluorescence, primary screen (AID 1150).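 Further: score pools 667 nm emission and signal to noise measuring lysate protein binding.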 As to conditions: COS7 hTOR1A mutant lysate, 635 nm fluorescence, higher = more signal.
For assay [10], the system named is Sonic hedgehog protein (Shh). Description: Sonic hedgehog microarray binding compounds – biochemical, small-molecule microarray, 635/667 nm fluorescence, primary screen (AID 1151).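 Further: Shh protein binding to compounds spotted on small-molecule microarray slides; score combines spot fluorescence intensity with signal-to-noise across triplicate slides.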 To be noted: 635 nm fluorescence, higher = more signal.
Assay [11] can be described thus: optical density shifts of acrAB sulA E. coli – strain DRC41, OD650, 48 h, E. coli filamentation inducer project, primary screen (AID 1152).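 Further: E. coli MC1000 strain DRC41 lacking acrAB efflux pump and sulA.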 To be noted: higher = more signal, called active from +8 up or from −8 down.
The nature of assay [12]: probe aLefty1 binding on compound microarray – biochemical, small-molecule microarray, 635/667 nm fluorescence, primary screen (AID 1153).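 Further: score merges spot fluorescence with signal-to-noise ratio from the scanned slide images.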 To be noted: higher = more signal.
Assay [13] can be described thus: plasmodial surface anion channel blockers, osmotic lysis – cell-based, P. falciparum Indochina, OD700, 1 h, primary screen (AID 1154). As to conditions: P. falciparum Indochina infected RBC osmotic lysis, higher = more signal, called active from +8 up or from −8 down.
Assay [14] in a line: plasmodial surface anion channel blockers, osmotic lysis – cell-based, P. falciparum Indochina, OD700, 2 h, primary screen (AID 1155).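 Further: lysis reports solute entry through the parasite surface anion channel PSAC.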 To be noted: P. falciparum Indochina infected erythrocytes, higher = more signal, called active from +8 up or from −8 down.
Assay [15] can be described thus: changes in parasitized red cell lysis, either direction – P. falciparum Indochina, OD700, 3 h, PSAC antagonist project, primary screen (AID 1156). As to conditions: P. falciparum-infected erythrocytes, osmotic lysis, higher = more signal, called active from +8 up or from −8 down.
The nature of assay [16]: plasmodial surface anion channel blockers, osmotic lysis – cell-based, P. falciparum Indochina, OD700, 18 h, primary screen (AID 1157). To be noted: P. falciparum Indochina infected erythrocytes, osmotic lysis OD700, 18 h; higher = more signal, called active from +8 up or from −8 down.
Assay [17] is described as follows: S6 kinase pathway phospho-S6 level changes – cell-based, A549, cytoblot, luminescence, serum-stimulated, primary screen (AID 1158).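 Further: serum-stimulated A549 lung adenocarcinoma cells; signal is phosphorylated S6 detected by cytoblot immunostaining with HRP secondary.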 As to conditions: 5 h, higher = more signal.
Assay [18] addresses NADPH oxidase 2 (Homo sapiens) (UniProt P04839). Briefly: compounds shifting NOX2 Amplex Red fluorescence – cell-based, HEK293-NOX2, PMA-stimulated, NOX inhibitor project, primary screen (AID 1159). Further: test concentration not given here. To be noted: 45 min, higher = more signal, called active from +8 up or from −8 down.
The target of assay [19] is NADPH oxidase 4 (Homo sapiens) (UniProt Q9NPH5). Description: compounds shifting NOX4 Amplex Red fluorescence – cell-based, HEK293-NOX4, tetracycline-induced, NOX inhibitor project, primary screen (AID 1160). To be noted: HEK293-NOX4, Amplex Red H2O2 fluorescence, 45 min; higher = more signal, called active from +8 up or from −8 down.
Chain of NADPH oxidase 4 (Homo sapiens) (Q9NPH5 whole entry, looked up): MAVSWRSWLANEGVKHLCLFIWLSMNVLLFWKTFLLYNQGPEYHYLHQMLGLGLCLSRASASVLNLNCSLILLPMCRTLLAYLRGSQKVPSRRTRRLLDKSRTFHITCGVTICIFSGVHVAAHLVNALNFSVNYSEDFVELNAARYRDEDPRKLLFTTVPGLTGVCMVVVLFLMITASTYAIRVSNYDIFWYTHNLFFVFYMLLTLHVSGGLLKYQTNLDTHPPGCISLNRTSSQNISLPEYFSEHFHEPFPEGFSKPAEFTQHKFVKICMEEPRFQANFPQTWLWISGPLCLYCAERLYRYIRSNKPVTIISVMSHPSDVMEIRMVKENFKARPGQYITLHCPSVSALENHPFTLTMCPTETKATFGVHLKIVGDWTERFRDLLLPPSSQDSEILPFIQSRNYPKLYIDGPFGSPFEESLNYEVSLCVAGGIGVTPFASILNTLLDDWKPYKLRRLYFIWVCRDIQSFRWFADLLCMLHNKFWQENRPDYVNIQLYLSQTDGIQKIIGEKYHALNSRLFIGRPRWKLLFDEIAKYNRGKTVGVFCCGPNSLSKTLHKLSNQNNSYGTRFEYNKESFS
The target in assay [20] is NADPH oxidase 5 (Homo sapiens) (UniProt Q96PH1). Briefly: compounds shifting NOX5 Amplex Red fluorescence – cell-based, HEK293-NOX5, NOX inhibitor project, primary screen (AID 1161). As to conditions: HEK293-NOX5, ionomycin, 45 min, higher = more signal.
Chain of NADPH oxidase 5 (Homo sapiens) (Q96PH1 whole entry, looked up): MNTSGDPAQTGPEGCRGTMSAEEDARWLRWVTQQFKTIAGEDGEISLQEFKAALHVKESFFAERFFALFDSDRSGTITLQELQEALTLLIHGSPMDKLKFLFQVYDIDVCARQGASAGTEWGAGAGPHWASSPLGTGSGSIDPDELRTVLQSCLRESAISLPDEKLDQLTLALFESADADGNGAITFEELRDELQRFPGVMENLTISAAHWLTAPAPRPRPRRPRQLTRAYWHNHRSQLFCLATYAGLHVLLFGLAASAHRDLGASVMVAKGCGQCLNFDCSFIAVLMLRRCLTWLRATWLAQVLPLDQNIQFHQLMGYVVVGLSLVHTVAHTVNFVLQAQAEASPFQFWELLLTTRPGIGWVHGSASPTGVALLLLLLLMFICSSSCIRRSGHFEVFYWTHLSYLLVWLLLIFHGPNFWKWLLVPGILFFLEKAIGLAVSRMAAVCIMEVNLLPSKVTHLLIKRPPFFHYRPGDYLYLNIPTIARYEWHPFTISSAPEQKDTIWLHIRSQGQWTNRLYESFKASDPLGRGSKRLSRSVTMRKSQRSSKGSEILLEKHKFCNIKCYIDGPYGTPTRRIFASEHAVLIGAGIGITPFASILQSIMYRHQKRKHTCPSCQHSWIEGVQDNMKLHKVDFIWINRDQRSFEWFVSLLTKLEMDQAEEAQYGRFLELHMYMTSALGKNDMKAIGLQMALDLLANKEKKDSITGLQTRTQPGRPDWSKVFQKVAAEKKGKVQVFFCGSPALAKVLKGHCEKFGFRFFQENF

Calls of active or inactive are those of the source. Unless noted, how the calls were made is not given here.

Chain of NADPH oxidase 2 (Homo sapiens) (P04839 whole entry, looked up): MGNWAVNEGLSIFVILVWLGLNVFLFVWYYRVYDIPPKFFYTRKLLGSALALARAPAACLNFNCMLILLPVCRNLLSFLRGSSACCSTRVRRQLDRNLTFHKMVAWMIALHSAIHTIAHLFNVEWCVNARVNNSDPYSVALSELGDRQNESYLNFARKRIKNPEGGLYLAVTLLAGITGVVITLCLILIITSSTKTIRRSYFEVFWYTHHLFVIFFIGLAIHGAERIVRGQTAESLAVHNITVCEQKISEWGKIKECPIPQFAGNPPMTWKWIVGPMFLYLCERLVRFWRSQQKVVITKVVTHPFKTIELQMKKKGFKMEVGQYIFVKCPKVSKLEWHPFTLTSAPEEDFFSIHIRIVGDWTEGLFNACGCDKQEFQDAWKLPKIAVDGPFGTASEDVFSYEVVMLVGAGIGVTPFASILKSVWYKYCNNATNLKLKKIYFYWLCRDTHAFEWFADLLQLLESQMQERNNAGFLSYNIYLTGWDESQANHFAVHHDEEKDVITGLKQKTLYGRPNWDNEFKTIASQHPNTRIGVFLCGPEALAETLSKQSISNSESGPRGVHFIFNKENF
Chain of Streptavidin (Streptomyces avidinii) (P22629 whole entry, looked up): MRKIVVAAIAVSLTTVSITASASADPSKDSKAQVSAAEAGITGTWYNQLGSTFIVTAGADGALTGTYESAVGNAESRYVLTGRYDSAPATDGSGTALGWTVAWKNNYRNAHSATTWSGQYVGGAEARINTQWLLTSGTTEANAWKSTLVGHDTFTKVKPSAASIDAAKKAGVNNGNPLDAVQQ

With `CN(C)CCCCNC(=O)[C@H]1C[C@H]2C(=O)NCC(=O)N2[C@H]1c1cccc(OCCO)c1`, the composite z-score is 0.133 in [1]; -1.04 in assay [6]; -0.202 in assay [7]; 0.0774 with Torsin-1A (Homo sapiens) [8]; -0.0032 with Torsin-1A (Homo sapiens) [9]; 2.19 in assay [10]. The same molecule registered a composite z-score in [12] of -0.007. Besides, the z-score in [2] is 0.344 (inactive); in assay [3], -0.254 (inactive); in assay [4], -0.398 (inactive); in assay [5], 0.586 (inactive); in assay [11] it was 1.06 (inactive); in assay [13], 0.799 (inactive). Besides, the z-score is 0.33 (inactive) in assay [14]; -0.0825 (inactive) in [15]; 0.129 (inactive) in assay [16]; -0.0315 in [17]; -0.241 (inactive) in assay [18]; 0.382 (inactive) in [19]. Further, the z-score in assay [20] is 1.05.

`COCCOC(=O)N1C(=O)[C@@]2(c3cc(C#CC4=CCCCC4)ccc31)[C@H](c1ccccc1OCCO)N1[C@H](c3ccccc3)[C@H](c3ccccc3)OC(=O)[C@H]1[C@@H]2C(N)=O`: the composite z-score in [1] is 0.288; in [6], 0.771; in assay [7], -0.115; with Torsin-1A (Homo sapiens) [8], 1.21; with Torsin-1A (Homo sapiens) [9], 0.137; in assay [10], 1.7. Moreover, the composite z-score in assay [12] was -0.0611. Besides, the z-score in [2] is -6.61 (inactive); in [3], -1.73 (inactive); in [4] it was -2.37 (inactive); in assay [5] it was -1.6 (inactive); in assay [11] it was 1.97 (inactive); in [13], 2.66 (inactive). Moreover, the z-score in assay [14] is 0.298 (inactive); in assay [15], -0.714 (inactive); in assay [16] it was -0.0482 (inactive); in assay [17], 2.22; in assay [18] it was 1.77 (inactive); in [19] it was 0.548 (inactive). The z-score in [20] is -0.172.

Regarding `C=C(/C(=C/C[C@H](OC(=O)c1ccncc1)c1ccccc1OCCO)c1cc(C(=O)OC)ccc1OC)C(C)C`, the composite z-score in [1] was 0.913; in [6], -0.0945; in assay [7], -0.0375; with Torsin-1A (Homo sapiens) [8], 0.712; with Torsin-1A (Homo sapiens) [9] it was 0.441; in [10] it was 1.74. Further, the composite z-score in assay [12] stood at 0.428. Further, the z-score in [2] is -1.5 (inactive); in assay [3] it was -0.439 (inactive); in assay [4] it was 6.99 (inactive); in assay [5], 0.644 (inactive); in assay [11], -0.458 (inactive); in assay [13], 14.9 (active). The z-score is 2.53 (inactive) in assay [14]; 2.19 (inactive) in assay [15]; 1.02 (inactive) in assay [16]; 0.222 in assay [17]; 1.22 (inactive) in [18]; -0.614 (inactive) in assay [19]. In [20], the z-score was -1.29.

For the molecule `COCCOC(=O)N1C(=O)[C@@]2(c3ccccc31)[C@H](C(N)=O)[C@H]1C(=O)O[C@H](c3ccccc3)[C@H](c3ccccc3)N1[C@@H]2c1ccc(OCCO)cc1`, the composite z-score in assay [1] turned out to be 0.62; in assay [6], 0.554; in assay [7] it was 0.0155; with Torsin-1A (Homo sapiens) [8], 1.13; with Torsin-1A (Homo sapiens) [9], 1.14; in [10] it was 1.9. Besides, in [12], the composite z-score turned out to be 0.196. The z-score in assay [2] was -1.57 (inactive); in assay [3], -0.762 (inactive); in [4] it was -1.28 (inactive); in assay [5] it was -1.15 (inactive); in assay [11], 1.15 (inactive); in [13] it was 3.76 (inactive). In addition, the z-score in [14] is 0.527 (inactive); in assay [15], -0.535 (inactive); in assay [16] it was 0.436 (inactive); in [17] it was -0.211; in [18] it was -0.555 (inactive); in assay [19], 1.1 (inactive). Besides, the z-score in assay [20] worked out at 0.00857.

As for `CCCC[C@@H](O)C1=C(COC)Cn2c(=O)n(-c3ccccc3)c(=O)n2[C@H]1CO`, the composite z-score in assay [1] is -0.296; in assay [6] it was -0.538; in [7] it was -0.128; in the assay with Torsin-1A (Homo sapiens) [8], -0.527; with Torsin-1A (Homo sapiens) [9] it was -0.577; in assay [10], 0.223. For the same molecule, the composite z-score in assay [12] was -0.224. In addition, the z-score in assay [2] was -0.915 (inactive); in assay [3], -0.313 (inactive); in [4], -0.0487 (inactive); in assay [5], -1.11 (inactive); in assay [11], 4.01 (inactive); in assay [13] it was -0.0913 (inactive). For the same molecule, the z-score in assay [14] was -0.696 (inactive); in assay [15] it was -0.304 (inactive); in assay [16], -2.74 (inactive); in [17], 1.9; in assay [18] it was -1.55 (inactive); in assay [19], 0.208 (inactive). Also, the z-score in [20] turned out to be 0.716.
